Sampled rows, rich in hits. Any-hit rate of the full collection: about 18%.
TGFb SMAD3 inh: blocks TGF-b signaling. 410,000 compounds, 1.2% hits. Potency, µM (highest dose often 46.1 µM), inactives show top-dose activity, negative = inhibition, most hits filed as inhibitors. HepG2 CAGA-GFP TGF-b/SMAD3 reporter, GFP fluorescence, 18 h; TGF-beta stimulated, 500 pg/mL final; further: potency means the concentration at half of the fitted maximal effect; on the % scale 0 is the no-effect control and ±100 the full control effect; nearly all actives have a fitted effect of over 65% in size
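First, reporter cells (HEPG2 CAGA-GFP) rested 2 h at 37 degrees C. Next, compounds were pinned in and TGF-beta added to 500 pg/mL final. After 18 h, GFP was imaged per cell and summed per well.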
TDP1 inh: blocks human tyrosyl-DNA phosphodiesterase 1; Q9NUW8; 350,000 compounds, 0.28% hits; recombinant TDP1, AlphaScreen DNA substrate cleavage; Potency, µM (series often up to 130 µM), without a hit: at the top dose activity change, negative = inhibition, actives largely listed as inhibitors; further: potency means the concentration at half of the fitted maximal effect; on the % scale 0 is the no-effect control and ±100 the full control effect; nearly all actives have a fitted effect of over 40% in size
Target sequence (Q9NUW8 whole entry, looked up): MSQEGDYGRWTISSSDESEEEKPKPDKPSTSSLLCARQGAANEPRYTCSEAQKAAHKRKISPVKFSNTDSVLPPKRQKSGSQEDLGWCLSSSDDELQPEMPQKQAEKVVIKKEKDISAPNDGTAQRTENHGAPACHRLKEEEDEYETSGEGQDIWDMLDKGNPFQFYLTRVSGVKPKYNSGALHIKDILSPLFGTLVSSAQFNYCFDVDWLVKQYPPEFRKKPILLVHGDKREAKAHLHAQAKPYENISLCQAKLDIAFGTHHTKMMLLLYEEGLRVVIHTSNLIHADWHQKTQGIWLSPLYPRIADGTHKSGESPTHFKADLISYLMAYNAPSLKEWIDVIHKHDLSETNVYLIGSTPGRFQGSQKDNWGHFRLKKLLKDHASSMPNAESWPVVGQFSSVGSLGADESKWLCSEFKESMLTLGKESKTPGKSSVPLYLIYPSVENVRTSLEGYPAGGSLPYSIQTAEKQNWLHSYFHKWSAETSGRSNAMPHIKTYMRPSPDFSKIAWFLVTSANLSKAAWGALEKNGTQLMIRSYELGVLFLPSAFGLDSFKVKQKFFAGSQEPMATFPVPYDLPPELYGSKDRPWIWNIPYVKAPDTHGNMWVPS
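E. coli-derived human Tdp1, 1 nM final. Cpd preinc 15 min RT; substrate 15 nM final, 5 min RT; AS bead mix 10 ug/ml final, 10 min RT. Signal loss = tyrosine-FITC cleavage. No-enzyme wells = max signal.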
IL1B secr inh: blocks inflammasome-driven IL-1 beta release | THP-1 LPS/ATP IL-1B secretion, AlphaLISA, 16 h; active compounds read low | activity change, % at 57.5 µM | 360,000 compounds, 4.7% hits | AID 743279; in the data active means activity change below about -50%; inconclusive means mostly about -30% to -49%; further: on the % scale 0 is the no-effect control and ±100 the full control effect
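THP-1 cells pretreated 1 hr with compounds (up to 57.5 uM final), then stimulated with LPS (250 ng/mL final) plus ATP (1.25 mM final); secreted IL-1B measured by AlphaLISA after 16 hr, decreased signal indicating inhibition.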
DT40 TDP1 CPT: growth inhibition of DT40 Tdp1-/-;hTDP1 cells with camptothecin (screen for TDP1 inhibitors); chicken DT40 Tdp1-/-;hTDP1 cells + 20 nM CPT, ATP luminescence, 48 h; 420,000 compounds, 12% hits; Potency, µM (series often up to 46.2 µM), for the others: top-dose activity change, negative = growth inhibition, most hits filed as inhibitors; further: potency means the concentration at half of the fitted maximal effect; on the % scale 0 is the no-effect control and ±100 the full control effect; nearly all actives have a fitted effect of over 55% in size
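Cell growth measured by CellTiter-Glo luminescence after a minimum 48 h, 37 C compound exposure with 20 nM CPT in Tdp1-knockout DT40 cells stably expressing hTDP1, seeded 400/well; qHTS titration format.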
HepG2 viability: counter-screen for TGF-b inhibitors: cytotoxicity in HepG2 cells. HepG2 CAGA-GFP viability, ATP luminescence, 18 h. Potency, µM (top dose mostly 46.1 µM), for inactives: at the highest dose activity change, negative = cytotoxicity, hits mostly cytotoxic. 410,000 compounds, 0.76% hits; further: potency means the concentration at half of the fitted maximal effect
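CellTiter-Glo luminescence gave cytotoxicity after 18 hours at 37 degrees C. The cells were HepG2 CAGA-GFP in 1% FBS DMEM, stimulated with 500 pg/mL TGF-beta after compound addition. %Activity was normalised to no-cell wells (complete cell-killing) and DMSO (no toxicity), and curves were fitted and classified.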
DT40 TDP1 no CPT: qHTS for Inhibitors of human tyrosyl-DNA phosphodiesterase 1 (TDP1): qHTS in cells in absence of CPT | DT40 Tdp1-/- hTDP1 cells, no CPT, ATP luminescence, 48 h | Potency, µM (top dose mostly 46.2 µM), for the others: at the highest dose activity change, negative = growth inhibition, usual class: inhibitors | 420,000 compounds, 15% hits | AID 686978, 2013; further: potency means the concentration at half of the fitted maximal effect; on the % scale 0 is the no-effect control and ±100 the full control effect; nearly all actives have a fitted effect of over 55% in size
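Growth of hTDP1-complemented DT40 Tdp1-knockout cells is measured by ATP luminescence after at least 48 hr compound exposure at 37 °C, with DMSO substituting for the 20 nM CPT used in the parallel screen.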
Active calls of the source: *. Unless noted, the call rests on the fitted dose curve; in most records, active means well fitted curve in the direction sought with a large enough effect; inconclusive means small, poorly fitted or top-dose-only effect, or another doubt; inactive means no such curve, though single readings can be large; an effect the other way counts as inactive or inconclusive.

How did Cc1nn(-c2ccccc2)c(OC(=O)c2ccccc2)c1S(=O)(=O)c1ccccc1 do in these assays?
TGFb SMAD3 inh: -22.8%; TDP1 inh: 7.5%; DT40 TDP1 CPT: -2.4%; HepG2 viability: 3.2%; DT40 TDP1 no CPT: 0.7%

Results for COCCn1c(=O)c(-c2ccc(F)cc2)nc2cnc(OC)nc21 ?
DT40 TDP1 CPT: -21.6%; DT40 TDP1 no CPT: -9.7%

What do the screens show for `CN(C)c1ncc(S(=O)(=O)c2ccc(Cl)cc2)c(-c2ccccc2)n1`?
TGFb SMAD3 inh: inconclusive; TDP1 inh: 3.8%; IL1B secr inh: 21.8; DT40 TDP1 CPT: inconclusive; HepG2 viability: -0.8%; DT40 TDP1 no CPT: inconclusive

What do the screens show for `Cc1c(Cl)cccc1NC(c1ccc(F)cc1)c1nnc(-c2ccccc2)o1` (stereo not given)?
TGFb SMAD3 inh: -25.9%; TDP1 inh: 4.5%; DT40 TDP1 CPT: inconclusive; HepG2 viability: -23.4%; DT40 TDP1 no CPT: 23.1µM*

What do the screens show for `COc1cc(OC)cc(C(=O)NNC(=O)CN2C(=O)NC(C)(c3ccccc3)C2=O)c1` (stereo not given)?
TGFb SMAD3 inh: 0.5%; TDP1 inh: -0.2%; IL1B secr inh: 11.5; DT40 TDP1 CPT: 7.8%; HepG2 viability: -14.2%; DT40 TDP1 no CPT: -7.5%

What do the screens show for `Cc1nn(Cc2ccccc2)c(C)c1C(=O)NCC(c1cccs1)N1CCOCC1` (stereo not given)?
TGFb SMAD3 inh: 2.3%; IL1B secr inh: -2.8; DT40 TDP1 CPT: inconclusive; HepG2 viability: 6.6%; DT40 TDP1 no CPT: inconclusive

Results for O=C(COC(=O)/C=C/c1ccccc1[N+](=O)[O-])Nc1ccc2[nH]c(=O)[nH]c2c1 ?
TGFb SMAD3 inh: -9.7%; TDP1 inh: -5.9%; IL1B secr inh: 33.7; DT40 TDP1 CPT: 1.1%; HepG2 viability: -15.1%; DT40 TDP1 no CPT: -2.9%

Results for COc1cc2c(cc1OC)C(COc1ccccc1OC)N(C(C)=O)CC2 (stereo not given) ?
TGFb SMAD3 inh: 6.7%; IL1B secr inh: 17.3; DT40 TDP1 CPT: 0.0%; HepG2 viability: -6.8%; DT40 TDP1 no CPT: -17.1%

What do the screens show for `O=C(Nc1ccc(OC(F)(F)F)cc1)C1CCCN(S(=O)(=O)c2cccc3nonc23)C1` (stereo not given)?
TGFb SMAD3 inh: 48.2%; TDP1 inh: 5.0%; DT40 TDP1 CPT: -13.3%; HepG2 viability: -5.2%; DT40 TDP1 no CPT: -2.9%

Results for Cc1ccc(-n2c3c(c(=O)[nH]c2=O)C(NC(=O)c2ccccc2C)(C(F)(F)F)C(=O)N3)cc1 (stereo not given) ?
TGFb SMAD3 inh: 15.8%; TDP1 inh: 0.0%; DT40 TDP1 CPT: 13µM*; HepG2 viability: 4.9%; DT40 TDP1 no CPT: 23.1µM*

How did C(=N\Nc1nc2ccccc2[nH]1)/c1ccccc1 do in these assays?
TGFb SMAD3 inh: -7.7%; TDP1 inh: 6.0%; IL1B secr inh: -94.5*; DT40 TDP1 CPT: inconclusive; HepG2 viability: -8.9%; DT40 TDP1 no CPT: inconclusive

Results for Cc1ccc([N+](=O)[O-])cc1NC(=O)Nc1cccc(F)c1 ?
TGFb SMAD3 inh: inconclusive; TDP1 inh: -3.8%; IL1B secr inh: -18.2; DT40 TDP1 CPT: 4.61µM*; HepG2 viability: -14.3%; DT40 TDP1 no CPT: 9.2µM*
